Screens deposited in PubChem by National Center for Advancing Translational Sciences (NCATS).
The list is not random: actives were taken first. Their share in the collection is about 10%.
GLS inh = blocks human kidney-isoform glutaminase activity | hit rate 0.21% among 410,000 | GLS enzymatic activity, qHTS titration | O94925 | Potency, µM (top dose mostly 45.5 µM), for inactives: at the top dose activity change, negative = inhibition, most hits filed as inhibitors; note: % is set by controls: 0 for no effect and ±100 for the full control effect
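Compounds were pin-transferred onto hKGA, after which L-glutamine (1 mM solution) and a detection mix of glutamate oxidase, HRP and Amplex Red were added. Initial and 30 min RT fluorescence reads were collected.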
JMJD2A Tudor inh = inhibitors of human JMJD2A Tudor domain; AlphaScreen JMJD2A-Tudor / H3K4me3 peptide binding; Potency, µM (highest dose often 114 µM), without a hit: top-dose activity change, negative = inhibition, hits mostly inhibitors; hit rate 4.4% among 390,000; note: % is set by controls: 0 for no effect and ±100 for the full control effect; nearly all actives have a fitted effect of over 50% in size
BAZ2B inh = blocks human BAZ2B | Q9UIF8 | AlphaScreen BAZ2B-H3K14Ac peptide displacement | Potency, µM (highest dose often 114 µM), without a hit: at the highest dose activity change, negative = inhibition, usual class: inhibitors | hit rate 4.4% among 360,000 | AID 504333; note: % is set by controls: 0 for no effect and ±100 for the full control effect; nearly all actives have a fitted effect of over 60% in size
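Multi-concentration screen (max 110 uM) measuring displacement of acetylated histone H3 peptide from BAZ2B by AlphaScreen, using 50 nM protein, 50 nM peptide and 10 ug/mL streptavidin donor plus Ni-chelate acceptor beads.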
HP1b binding inh = HP1-beta chromodomain-methylated histone interaction inhibition. AlphaScreen HP1-beta / biotin-H3K9me3 peptide binding. Potency, µM (top dose mostly 114 µM), for inactives: at the top dose activity change, negative = inhibition, most hits filed as inhibitors. hit rate 0.56% among 390,000; note: nearly all actives have a fitted effect of over 70% in size
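Compound inhibition of the preformed complex between 50 nM HP1-beta and 50 nM biotinylated H3K9me3 peptide was read by AlphaScreen. Buffer was PBS pH 7.4 with 0.01% Tween-20. Incubations ran 30 min at room temperature, with 10 ug/mL donor/acceptor beads.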
G9a inh = G9a (human) methyltransferase inhibition; Q96KQ7; G9a H3K9 monomethylation, AlphaScreen, 2 h; Potency, µM (titrated, usually from 102 µM), for inactives: top-dose activity, negative = inhibition, hits mostly inhibitors; hit rate 8.8% among 350,000; AID 504332; note: % is set by controls: 0 for no effect and ±100 for the full control effect; nearly all actives have a fitted effect of over 75% in size
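G9a (20 nM) was preincubated 15 min with compound, then reacted 2 h at room temperature with 500 nM biotin-H3K9 peptide and 20 µM SAM. Monomethyl-H3K9 detected by AlphaScreen using anti-H3K9me1 antibody.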
Starred values were filed as active, the others as inactive; ? = inconclusive; · = not tested or not shown; ! = repeats disagree; [ ] = another dose, or the depositor's remark. Calls come from the whole dose curve; as a rule, active = well fitted curve in the direction sought with a large enough effect; inconclusive = small, poorly fitted or top-dose-only effect, or another doubt; inactive = no such curve, though single readings can be large; an effect the other way counts as inactive or inconclusive. Potency is the fitted concentration of half-maximal effect.

SMILES | GLS inh | JMJD2A Tudor inh | BAZ2B inh | HP1b binding inh | G9a inh
Cn1c(N)c(C(=O)COC(=O)Cc2ccc(Cl)c(Cl)c2)c(=O)n(C)c1=O | 1% | 89µM* | · | 26% | ·
COc1cc(C(C)=O)ccc1Oc1cc(NN2CCCCC2)c([N+](=O)[O-])cc1[N+](=O)[O-] | 24% | ? | ? | -8% | 28µM*
O=C(NCc1ccco1)/C(=C/c1cccc(C(F)(F)F)c1)c1nc2ccccc2[nH]1 | 6% | -25% | -29% | 13% | 19%[59 µM]
CCN(Cc1ccccc1)C(=O)C1CCN(C/C(C)=C/c2ccccc2)CC1 | 5% | 16µM* | ? | -24% | 35µM*
O=S(=O)(Nc1cccc(-n2cnnn2)c1)c1ccc(Cl)cc1 | -6% | -12% | -10% | 26% | 25%
c1ccc(COc2ccc(OCCCNC3CCCC3)cc2)cc1 | -24% | 5µM* | 45µM* | -54% | ?
NC(N)=NC(=O)Cc1c(Cl)cccc1Cl | -1% | 6% | 7% | 37% | 13µM*!
CCN(CC)CCN(C(=O)CN1C(=O)c2ccccc2C1=O)c1nc2cc3c(cc2s1)OCO3 | 19% | ? | ? | -1% | ?
Cn1c2ccccc2c2cc(/C=N/NC(=O)c3cc(O)cc(O)c3)ccc21 | 16µM* | 56µM* | 35µM* | ? | 50µM*
CCOC(=O)C1CCCN(C(=O)c2cc(Cl)ccc2Cl)C1 (stereo not given) | 2% | -11% | -3% | 21% | 45µM*
CC(=O)c1ccccc1OCCCCN1CCCCC1 | -1% | 25µM* | ? | ? | 25µM*
C[N+](C)(C)CCCN(Cc1ccc2c(c1)OCO2)C(=O)NC1CCCCC1 | -4% | ? | -30% | 4% | 50µM*
Cc1ccc2nc(-c3ccc(N4CCOCC4)cc3)c(Nc3ccccc3C)n2c1 | 12% | 14µM* | 10µM* | ? | 13µM*
Cc1ccc(-c2cc(C(F)(F)F)n3nc(C(=O)Nc4ccc(Cl)c(C(F)(F)F)c4)cc3n2)cc1 | 3% | -10% | -19% | 7% | 5%[59 µM]
O=[N+]([O-])c1ccc(N/N=C\c2cccn2-c2ccccc2)nc1 | 14% | 40µM* | ? | ? | ?
Cn1nc(C(=O)NCc2ccc(Cl)cc2)c2c1-c1ccccc1SC2 | 1% | -36% | 1% | 55% | ?
CCOC(=O)c1ccc2ncc(C(=O)OCC)c(NCc3ccco3)c2c1 | -11% | -18% | -24% | 22% | ?
Cc1ccc(NC(=O)C2CCCN(S(=O)(=O)c3ccc4[nH]c(=O)ccc4c3)C2)nc1 (stereo not given) | 3% | -14% | -25% | 45% | -4%
N#Cc1nc(-c2cccs2)oc1NCc1ccc2c(c1)OCO2 | 8% | 18%[11.4 µM] | ? | ? | 45µM*
O=C(c1ccco1)N1CCN(Cc2nc3cc(Cl)ccc3c(=O)[nH]2)CC1 | -2% | 14µM* | -2% | 30% | 6%
OCCCn1c(CCNc2nc(-c3ccc(Cl)cc3)cs2)nc2cc(C(F)(F)F)ccc21 | -5% | -27% | · | 24% | ·
COc1ccc2c(c1)C(=NN)c1cc(OC)ccc1-2 | 22% | 56µM* | 40µM* | -20% | ?
COc1ccc(C2C3=C(CCCC3=O)NC3=C2C(=O)c2ccccc23)cc1 (stereo not given) | -17% | 50µM* | 35µM* | ? | ·
CCOc1cc2c(cc1/C=C/c1noc(C)c1[N+](=O)[O-])OC(C)C2 (stereo not given) | 8% | 2% | 1% | 31% | 45µM*
O=C(CSc1nc2ccc(Cl)cc2[nH]1)NCCc1ccccc1 | 15% | -3% | 1% | 16% | 79µM*
SMILES | GLS inh | JMJD2A Tudor inh | BAZ2B inh | HP1b binding inh | G9a inh
Cc1ccc(S(=O)(=O)NCCNC(=O)c2nonc2N)cc1 | 2% | -7%[57.1 µM] | 7% | 36% | 4%[2.33 µM]
S=C(NCC1CCCO1)c1ccc(Br)cc1 (stereo not given) | 20% | -34% | -4% | ? | 8.9µM*
Cc1ccc(Nc2nc(-c3sc(NC(=O)c4cccc(Cl)c4)nc3C)cs2)cc1 | · | · | ? | · | 25µM*
CC(C)(C)NC(=O)C12CC3CC(CC(Cl)(C3)C1)C2 | -9% | -5% | -4% | 25% | 14%[59 µM]
O=C(Nc1ccc2c(c1)OCCO2)c1ccc(Cl)c(S(=O)(=O)N2CCOCC2)c1 | -6% | -23% | -29% | 21% | 11%[12.7 µM]
N#Cc1c2n(c3c(=O)[nH]cnc13)CCCC2 | 0% | -5% | 17% | 15% | -1%
COC(=O)c1ccc(OCC(O)CNCC(c2ccc(OC)cc2)N(C)C)c(OC)c1 (stereo not given) | 26% | 1.8µM* | 50µM* | -25% | ?
CC(=O)c1ccc(C2CC34CN(Cc5cccc(Cl)c5)S(=O)(=O)C3CC2O4)cc1 (stereo not given) | · | -22% | · | 59% | ·
O=S(=O)(c1ccccc1)c1nc(-c2ccco2)oc1N1CCOCC1 | 5% | -22% | -24% | 3% | 6%[2.33 µM]
Cc1c(Cl)cccc1NC(=O)CSc1nc(=O)n(CCCN2CCOCC2)c2c1CCCC2 | -3% | · | · | · | ·
COC(=O)C1CCN(C(c2ccc(OC)c(OC)c2)c2sc3nc(C)nn3c2O)CC1 (stereo not given) | -6% | -8% | 6% | 44% | ?
CCN(c1cccc2ccccc12)S(=O)(=O)c1cccs1 | 0% | 6% | · | 24% | ·
Cc1oc2ccc(O)c(CN3CCCC3)c2c1C(=O)Nc1ccccc1 | 55% | -28% | -35% | 4% | -4%[59 µM]
CCOC(=O)CCCCC(=O)c1[nH]c(=O)[nH]c1CSc1nc(-c2ccccc2)c(C#N)c(=O)[nH]1 | 36% | ? | 35µM* | 20% | ?
COc1ccc(/C=C2/CCC(CN3CCOCC3)C2=O)cc1 (stereo not given) | 14% | 79µM* | · | ? | ·
COc1ccccc1Nc1ccc(NC(=O)c2cccc([N+](=O)[O-])c2C)cc1 | 8% | 13µM* | 10µM* | ? | 9%[2.33 µM]
Cc1cc(C)c2c(N)c(C(=O)c3ccc(Br)cc3)oc2n1 | 3% | 3% | -6% | 62% | 35µM*
CCOC(=O)C1=C(SCC)c2cc3c(n2C1=O)CCCC3 | -8% | 35µM* | 10µM* | ? | 7.9µM*
CC(C)C1Oc2cc3oc(=O)ccc3cc2C1=O (stereo not given) | 3% | 1% | -12% | 33% | 79µM*
Cc1nn(CC(=O)N2CCC(C)CC2)c(=O)c2cc3occc3n12 | -6% | 4% | 2% | 34% | 3%[59 µM]
O=C(CNS(=O)(=O)c1ccc(F)c(Cl)c1)N1CCCCCC1 | 0% | -5% | -1% | 21% | 3%
COc1ccc2c(C)cc(SC3CCOC3=O)nc2c1 (stereo not given) | 16% | -6% | -5% | 18% | -8%[59 µM]
O=C(NC1CCCCC1)C1c2ccccc2OCC(=O)N1Cc1ccc2c(c1)OCO2 (stereo not given) | 3% | · | · | · | ·
Cn1c(NCc2ccccc2)nc2cc(-c3ccccc3)sc2c1=O | -2% | · | · | · | ·
COc1cccc(CNCc2cccn2-c2nnc(N3CCN(c4ccccc4)CC3)s2)c1 | 13% | 50µM* | ? | -23% | ?
SMILES | GLS inh | JMJD2A Tudor inh | BAZ2B inh | HP1b binding inh | G9a inh
CCN(CC)c1ccc(C(NC(=O)C(C)C)c2ccc3cccnc3c2O)cc1 (stereo not given) | 21% | · | · | · | ·
O=S(=O)(c1cccc(-c2nc3ccccc3s2)c1)N1CCCC1 | 3% | 13% | 14% | 107% | 8%[12.7 µM]
COc1cc(NC(=S)NCCO)c(OC)cc1Cl | -12% | -5% | -8% | ? | ·
CCN(CC)CCOc1ccc2c(c1)C(=NO)c1cc(OCCN(CC)CC)ccc1-2 | 60% | -27% | 8%[57.1 µM] | -7% | ?
COc1ccc(-n2c(=S)[nH]c3sc4c(c3c2=O)CCN(C)C4)cc1 | · | · | -25% | · | 14µM*
CCOC(=O)CSC1=Nc2ccccc2C2=NC(CC(=O)NCc3ccc(OC)cc3)C(=O)N12 (stereo not given) | 2.2µM* | -17% | -7% | 20% | -50%[59 µM]
